Several values for one entry are separate records, joined by “and”; a condition that tells them apart may be missing. Equal entries are not always repeated. The campaign covered roughly 320,000 compounds. About 22,000 (6.9%) were called active. Roughly 27% stayed inconclusive and do not appear here. Calls come from the whole dose curve; as a rule, active = well fitted inhibition curve with a large enough effect; inconclusive = small, poorly fitted or top-dose-only effect, or another doubt; inactive = no such curve, though single readings can be large or run the other way. The sample as a whole holds a higher share of actives than the screen did. The source holds several records for some structures; these can differ, active in one and inactive in another.
Test: Primary qHTS for delayed death inhibitors of the malarial parasite plastid, 96 hour incubation
Conditions: P. falciparum luciferase reporter growth; series mostly up to 28.7 µM; activity change, negative = inhibition: at the top concentration
How it was run: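 Luminescence readout: decreased luciferase signal marks inhibited growth of reporter-expressing P. falciparum in infected red cells (2% hematocrit, 0.05% parasitemia final), exposed to compound two generations (96 h, 37 C, 5% CO2).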
% is set by controls: 0 for no effect and ±100 for the full control effect; potency is the fitted concentration of half-maximal effect.

SMILES	activity change, negative = inhibition	Potency
COC(=O)c1ccc(CNC(=O)C2CCC(=O)N(Cc3ccccn3)C2)cc1 (centres undefined)	238% (inactive)	
Cn1c(CO)cnc1SCc1ccccc1	33.8% (inactive)	
COC(=O)C1CCN(C(=O)c2ccc3oc(Cc4ccc(Cl)cc4)nc3c2)CC1	1.63% (inactive)	
COC(=O)c1ccc(/C=N/NC(=O)C(=O)N2CCCCCC2)cc1	14% (inactive)	
CN(C)S(=O)(=O)c1ccc(C(=O)NCC(C)(C)N2CCOCC2)cc1	-13.6% (inactive)	
O=C(Nc1ccccc1C(=O)N1CCCCCC1)c1ccccc1Cl	21.4% (inactive)	
CS(=O)(=O)c1ccc(Cl)c(NC(=O)COC(=O)c2ncc(Cl)c(Cl)c2Cl)c1	19.4% (inactive)	
CSc1ccccc1NC(=O)c1cc(Cl)sc1Cl	-2.6% (inactive)	
COc1ccc(-c2ccc3nnc(SCC(=O)Nc4ccc(NC(C)=O)cc4)n3n2)cc1	11.2% (inactive)	
COc1ccccc1CN1CC(C(=O)NCCc2cn[nH]c2)CCC1=O (centres undefined)	13.9% (inactive)	
O=C(CN(c1cccc(Cl)c1)S(=O)(=O)c1ccccc1)NN=C1CCCC1	-104% (inactive)	
COc1ccc2nc(N3CCN(C(=O)c4ccc([N+](=O)[O-])o4)CC3)sc2c1		0.738 µM (active)
COC(=O)C1=C(C)Nc2ncnn2C1c1cccnc1 (centres undefined)	-15.1% (inactive)	
O=C(N/N=C/c1ccc([N+](=O)[O-])o1)c1cc([N+](=O)[O-])cc([N+](=O)[O-])c1O	-102% (inactive)	
CCc1noc(C)c1C(=O)N1CCCSC1=Nc1ccccc1OC	-9.42% (inactive)	
CCN1C(=NCc2ccc(OC)cc2)N[C@@H](CCc2ccccc2)[C@H](C(=O)NCc2ccc(OC)cc2)[C@H]1C		inactive and 5.22 µM (active)
Cc1cc(F)ccc1S(=O)(=O)Nc1ccc(C(=O)N(C)Cc2ccco2)cc1	30% (inactive)	
COC(=O)c1ccc2c(=O)n(CCN3CCOCC3)c(SCC(=O)Nc3cccc(OC)c3)nc2c1		13.1 µM (active)
COCCn1nnnc1C(c1ccccc1Cl)N1CCN(c2ccccc2OC)CC1 (centres undefined)	-5.44% (inactive)	
O=C(COC(=O)c1cc(=O)[nH]c2ccccc12)NCc1cccc(Cl)c1	-21.9% (inactive)	
Cc1ccc(OCC(=O)Nc2ccc3oc(=O)ccc3c2)cc1C	11.3% (inactive)	
O=C(CNCc1ccco1)Nc1cc(S(=O)(=O)N2CCOCC2)ccc1N1CCCC1	20.8% (inactive)	
CC(=O)Nc1ccc(NC(=O)c2ccc3c(c2)C(=O)N(c2ccccc2C)C3=O)cc1	-5.53% (inactive)	
CCOC(=O)N1CCN(C(=O)Cc2ccc(-n3c(=S)[nH]c4ccccc4c3=O)cc2)CC1		13.1 µM (active)
CC(C)CC(=O)Nc1nnc(S(=O)(=O)N(C)c2ccc(Cl)cc2)s1	0% (inactive)	

SMILES	activity change, negative = inhibition	Potency
O=C(NNC(=O)c1ccco1)Nc1ccccc1	0.862% (inactive)	
CCCCC(CC)CNCc1cccn1CCN1CCOCC1 (centres undefined)		11.7 µM (active)
O=C(N/N=C/c1ccccn1)c1ccc(S(=O)(=O)N2CCCCCC2)cc1	1.52% (inactive)	
O=C(Cn1c(-c2cncs2)nc2ccccc21)NC1CCCC1		9.28 µM (active)
CC(OC(=O)Cc1ccc(F)cc1)C(=O)N1CCc2ccccc21 (centres undefined)	33.6% (inactive)	
COC(=O)C1=CO[C@@H](O[C@@H]2O[C@H](CO)[C@@H](O)[C@H](O)[C@H]2O)C2C1C[C@H](O)[C@@H]2C (some centres undefined)	37.1% (inactive)	
Cc1ccc(F)c(NC(=O)CCOc2ccccc2C)c1	38.1% (inactive)	
O=C(NCCS(=O)(=O)N1CCN(c2ccccc2)CC1)c1ccco1	10.3% (inactive)	
COc1ccc(CCOC(=O)CNC(=O)c2ccc(Cl)cc2Cl)cc1	-13.4% (inactive)	
O=C(Nc1cc2c3c(c1)CC(=O)N3CCC2)c1ccccc1F	-13% (inactive)	
COc1ccc(C(=O)N[C@H](C(=O)NCc2ccccc2)C(C)C)cc1	13.7% (inactive)	
O=C(NC1CCCCC1)N1CCc2[nH]c3ccccc3c2C1		8.28 µM (active)
CC(=O)c1ccc(N2Cc3ccccc3C2)cc1	15.6% (inactive)	
COc1ccc(NC(=O)COc2ccc(C(=O)c3ccc(F)cc3)cc2)cc1S(N)(=O)=O	-26.2% (inactive)	
O=S(=O)(NC1CCCC1)c1ccc(-n2cnnn2)cc1	0.984% (inactive)	
Cc1cc(C)n2nc(SCC(=O)NC(=O)NCc3ccco3)nc2n1	2.98% (inactive)	
Cc1ccc(S(=O)(=O)NC(=O)c2cccc(C)c2)cc1	24% (inactive)	
C#CCOCCOCCOCCNc1nc(N2CCN(C(=O)[C@H](CCC(=O)O)n3cc(C(N)CO)nn3)CC2)nc(N2CCN(C(=O)[C@H](CCCCN)n3cc(C(N)[C@H](C)CC)nn3)CC2)n1 (some centres undefined)	34.7% (inactive)	
CCCCOc1ccc(CSC(=N)N)cc1[N+](=O)[O-]		2.33 µM (active)
NC(=O)N/N=C\c1cccs1	-2.84% (inactive)	
O=C(NCc1ccccc1)C(c1ccccc1)N(C(=O)c1csnn1)c1ccc(F)cc1 (centres undefined)	7.01% (inactive)	
Nc1ccccc1C(=O)NC1CCCCNC1=O (centres undefined)	13.7% (inactive)	
COc1ccc(OCC(=O)Nc2ccc(N3CCC(C)CC3)cc2)cc1	15.5% (inactive)	
Cc1cc(S(=O)(=O)c2cc3ccc(O)c(C)c3oc2=O)ccc1F	4.07% (inactive)	

Reference: PubChem BioAssay AID504834 (National Center for Advancing Translational Sciences (NCATS), 2011)
